Screening results (PubChem BioAssay)
The list is not random: actives were taken first. Their share in the collection is about 14%.
USP17 inh: blocks human USP17 ubiquitin-rhodamine cleavage; 47,000 tested, 6.5% active; A8MUK1; inhibition, % at 50 µM; purified USP17, Ub-rhodamine cleavage fluorescence, 3 h
USP10 block: blocks human USP10 ubiquitin-rhodamine cleavage; purified USP10, Ub-rhodamine fluorescence, 60 min; inhibition, % at 20 µM; 47,000 tested, 1.1% active; AID 1645856
USP30 inh: blocks human USP30 ubiquitin-rhodamine cleavage. Q70CQ3. purified USP30, Ub-rhodamine cleavage fluorescence. inhibition, % at 25 µM. 47,000 tested, 5.3% active
USP28 block: blocks human USP28 ubiquitin-rhodamine cleavage. Q96RU2. purified USP28, Ub-rhodamine cleavage fluorescence, 30 min. inhibition, % at 25 µM. 47,000 tested, 3% active
USP8 block: inhibitors of human USP8 deubiquitinase | purified USP8, Ub-rhodamine cleavage fluorescence, 30 min | inhibition, % at 20 µM | 47,000 tested, 4.2% active | P40818
* marks the source's active call; other numbers are inactive results; x = not tested or not shown. Rule as the data show it: active = inhibition above about 30%; inactive = the rest.

SMILES	USP17 inh	USP10 block	USP30 inh	USP28 block	USP8 block
CCc1ccc(NC(=O)c2nnn(-c3cccc(F)c3)c2C)cc1	14	2	14	17	9
COc1ccc(-c2noc(N3CCCC(C(=O)N(C)c4cc(Cl)c(OC)cc4OC)C3)n2)cc1 (centres undefined)	8	7	10	4	16
COc1ccc(Cn2cnc3c([nH]c4ccc(Br)cc43)c2=O)cc1	61*	0	-13	-24	0
c1ccc(CN(Cc2ccccc2)c2ncnc3c2cnn3-c2ccccc2)cc1	1	7	9	5	1
COCCN1C(=O)c2ccccc2C(C(=O)Nc2cc(C)ccn2)C1c1cccs1 (centres undefined)	9	1	33*	7	16
CCc1ccccc1Cn1c(=O)oc2cccnc21	4	2	3	8	0
COc1cc(CNc2nn[nH]n2)ccc1OCc1cccc(Cl)c1	-4	1	-17	-14	-16
c1ccc2c(c1)CCN(c1nc3cc4c(cc3s1)OCO4)C2	28	5	5	10	33*
CC(OC(=O)c1ccc2c(c1)OCCO2)C(=O)NCC1CCCCC1 (centres undefined)	29	1	53*	22	3
COc1ccc(-c2nn3c(N4CCN(c5ccccn5)CC4)cc(C)nc3c2C)cc1	84*	1	x	x	3
Cn1cccc1Cc1nnc(SCC(=O)N2CCCc3ccccc32)n1C	-13	-1	-21	-8	-12
CCNc1nc(N2CCCCCC2)nc(-n2cnc(SC)n2)n1	11	2	30*	20	5
NC(=O)C[n+]1ccn2c(Nc3ccccc3)c(-c3ccccc3O)nc2c1	16	-1	-65	-6	73*
c1ccc(-c2nc(CSc3nnc(C4CC4)n3-c3ccccc3)cs2)cc1	6	2	9	2	-9
O=C(c1ccc(F)cc1)N1C[C@@H]2CCN(c3ncccn3)C[C@@H]2C1	-13	0	0	3	-76
Cc1ccc(-n2ncc3c(=O)[nH]c(SCC(=O)NCc4ccco4)nc32)cc1C	-1	13	-65	-11	39*
CC1Cc2ccccc2N1S(=O)(=O)c1cccc(C(=O)NCc2ccc3c(c2)OCO3)c1 (centres undefined)	19	10	-3	-8	39*
Fc1ccccc1Cc1nc(-c2ccc3nncn3c2)no1	x	-3	0	53*	2
COc1cc(OC)cc(C(=O)OCC(=O)N2CCCC2)c1	12	3	27	12	2
O=C(O)CC(NC(=O)c1cnn(Cc2ccccc2)c1)c1ccccc1 (centres undefined)	-6	-2	5	-14	-9
O=C1CCCN1CC(=O)N1C[C@@H]2CC[C@H](Oc3ccccc3Cl)[C@@H]2C1	-1	0	-2	-5	3
CC(C)C[C@H](NC(=O)[C@@H](Cc1ccccc1)n1c(=O)[nH]c2ccccc2c1=O)C(=O)N[C@@H](Cc1ccccc1)C(=O)O	19	6	21	11	-11
CCOC(=O)N1CCC2(CC1)CNc1ccccc12	x	-3	-20	-11	-14
COc1ccc2c(c1)CCc1c-2n[nH]c1C(=O)N1CCN(C)CC1	3	0	-6	-6	-2
O=C(CCCn1c(=O)c2sccc2n(CC(=O)NCCC2=CCCCC2)c1=O)NCc1ccc2c(c1)OCO2	50*	15	20	32*	4
SMILES	USP17 inh	USP10 block	USP30 inh	USP28 block	USP8 block
O=C(Oc1cc(O)cc2c1C[C@@H](OC(=O)c1cc(O)c(O)c(O)c1)[C@@H](c1cc(O)c(O)c(O)c1)O2)c1cc(O)c(O)c(O)c1	77*	-10	0	78*	-304
CCOc1ccc(NC(=O)COc2cccc3c2CCN(CC)C3=O)cc1	-1	3	-1	75*	-5
O=C(Nc1ccc(S(=O)(=O)N2CCCC2)cc1)C1Cc2ccccc2CN1C(=O)c1ccccc1 (centres undefined)	11	5	-19	0	12
Cn1cc(C(=O)NCc2ccccc2F)c(S(=O)(=O)N2CCCCC2)n1	-49	1	-20	-14	-348
O=C(CN(c1ccccc1)S(=O)(=O)c1ccccc1)Oc1cc(Cl)ccc1Cl	21	5	34*	6	30*
O=C1N(Cc2cccc(Cl)c2)CCN1c1ccc2c(c1)CCC2	20	12	14	61*	10
COc1ccccc1-c1noc(Cn2cnc3c(nnn3Cc3ccc(F)cc3)c2=O)n1	-4	8	15	3	-8
CCN(CC)c1ncc2c(n1)CCC(C(=O)N1CCCC1)C2 (centres undefined)	0	-1	12	45*	1
Cc1ccc(NC(=O)CN2c3ccccc3S(=O)(=O)c3ccccc32)c(C)c1	-1	-1	0	0	0
O=C(Nc1ccncc1)c1cn(Cc2ccccc2)cc2c(=O)n(-c3ccccc3)nc1-2	24	17	50*	16	18
CC12c3ccc4c(c3C(=O)c3occ(c31)C(=O)CC2O)CCC4=O (centres undefined)	-24	-12	-187	54*	-337
C=C1CCC[C@]2(C)C[C@H]3OC(=O)C(CN(C)CC(O)c4ccc(O)cc4)[C@H]3CC12 (some centres undefined)	-7	3	11	-7	-2
CN1CCCc2cc(C(=O)NCCCN3CCCC3=O)sc21	0	-5	-22	0	0
CC12CCC(=O)N1c1ccccc1C(=O)N2c1ccc(F)cc1 (centres undefined)	11	5	32*	12	2
CCOc1ccccc1NC(=O)CN1C(=O)c2cccc3cccc1c23	-9	26	6	-6	68*
COc1cc(N2CC[C@@H]3[C@@H]2CCN3C(=O)[C@H]2CCCO2)ncn1	-5	-2	-1	0	-107
Cc1nc2ccc(NC(=O)CCc3nc4ccccc4c(=O)[nH]3)cc2s1	-25	-6	-151	-39	-37
Brc1ccc(-c2cn3c4ccccc4n(CCN4CCCCC4)c3n2)cc1	20	-6	18	9	48*
Fc1ccc(-c2nn3c(-c4ccc5c(c4)OCO5)nnc3s2)cc1	17	0	18	13	64*
CCOc1ccc(NC(=O)CNc2nc(Nc3ccc(OC)cc3)nc(Nc3ccc(OC)cc3)n2)cc1	58*	29	69*	20	10
CC1(C(=O)NC2CCCC2)Cn2c(nc3ccccc32)C(=O)N1Cc1ccc(F)cc1 (centres undefined)	-3	0	-8	-7	6
COc1cc(Cn2nnc3ccccc32)cc(Br)c1O	8	-1	-8	38*	8
